Data reported in PMC5540273 (PLoS ONE, 2017).

What was measured:
Details in all cases: concentration: 1 μM, replicates: in singlicate; n = 1
[1] = test system: MAPKAPK5
[2] = test system: MARK1
[3] = test system: MARK2
[4] = test system: MARK3
[5] = test system: MARK4
[6] = test system: MAST1
[7] = test system: T1, MEK1
T1 construct: gene MAP2K1

[8] = test system: T2, MEK2
T2 construct: gene MAP2K2

[9] = test system: T3, MEK3
T3 construct: gene MAP2K3

[10] = test system: T4, MEK4
T4 construct: gene MAP2K4
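Also: KINOMEscan kinase panel screen.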

| SMILES | %Inh [1] | %Inh [2] | %Inh [3] | %Inh [4] | %Inh [5] | %Inh [6] | %Inh [7] | %Inh [8] | %Inh [9] | %Inh [10] |
| --- | --- | --- | --- | --- | --- | --- | --- | --- | --- | --- |
| COc1cccc2c(-c3ccncc3)c(-c3ccc(F)cc3)nn12 [GW468513] | 0% | 0% | 0% | 0% | 3% | 15% | 0% | 1% | 0% | 19% |
| O=C(O)C(F)(F)F.O=c1[nH]ccc2nc(N[C@@H]3CCNC3)nc(Nc3ccc4c(c3)S(=O)(=O)CC4)c12 [GSK2181306] | 90.4% | 65% | 91.7% | 70% | 81% | 12% | 97.5% | 94.7% | 93.5% | 91% |
| Cc1ccc(-c2ccc3occ(-c4ccc(S(C)=O)cc4)c3c2)nn1 (centres unmarked) | 0% | 0% | 14% | 16% | 4% | 0% | 0% | 4% | 0% | 0% |
| CN(c1ccc(NC(=O)Nc2cccc(Cl)c2)cc1)c1ccnc(N)n1.Cl [GW830707] | 0% | 0% | 0% | 43% | 5% | 84% | 16% | 23% | 0% | 0% |
| Nc1ncnc2scc(-c3ccc(NC(=O)Cc4cc(F)ccc4F)cc3)c12.O=C(O)C(F)(F)F [SB-731254-M] | 10% | 27% | 31% | 0% | 6% | 21% | 24% | 19% | 23% | 18% |
| Nc1ncc(-c2cn[nH]c2)c2scc(-c3ccc4c(c3)CCN4C(=O)Cc3ccccc3)c12 [GSK2593067] | 0% | 0% | 7% | 0% | 7% | 0% | 0% | 0% | 0% | 60% |
| Cc1ccc(NC(=O)c2ccc(Cl)c(Cl)c2)cc1-c1ccc(C(=O)Nc2ccncc2)cc1 [GSK1398460] | 0% | 7% | 0% | 0% | 16% | 0% | 0% | 0% | 0% | 0% |
| Nc1ncc(-c2ccc3nccc(-c4ccncc4)c3c2)cc1S(=O)(=O)N1CCCCC1 [GSK1693850] | 0% | 0% | 15% | 0% | 0% | 0% | 0% | 0% | 13% | 33% |
